ST2 IL33 inh: IL1RL1 inhibition; inhibition, % for hits at 17 µM; AlphaLISA ST2-Fc/biotin-IL-33 interaction, 1 h; AID 1259354; 78,000 compounds, 2.3% hits; in the data active means inhibition above about 30%
Target sequence (Q01638 whole entry, looked up): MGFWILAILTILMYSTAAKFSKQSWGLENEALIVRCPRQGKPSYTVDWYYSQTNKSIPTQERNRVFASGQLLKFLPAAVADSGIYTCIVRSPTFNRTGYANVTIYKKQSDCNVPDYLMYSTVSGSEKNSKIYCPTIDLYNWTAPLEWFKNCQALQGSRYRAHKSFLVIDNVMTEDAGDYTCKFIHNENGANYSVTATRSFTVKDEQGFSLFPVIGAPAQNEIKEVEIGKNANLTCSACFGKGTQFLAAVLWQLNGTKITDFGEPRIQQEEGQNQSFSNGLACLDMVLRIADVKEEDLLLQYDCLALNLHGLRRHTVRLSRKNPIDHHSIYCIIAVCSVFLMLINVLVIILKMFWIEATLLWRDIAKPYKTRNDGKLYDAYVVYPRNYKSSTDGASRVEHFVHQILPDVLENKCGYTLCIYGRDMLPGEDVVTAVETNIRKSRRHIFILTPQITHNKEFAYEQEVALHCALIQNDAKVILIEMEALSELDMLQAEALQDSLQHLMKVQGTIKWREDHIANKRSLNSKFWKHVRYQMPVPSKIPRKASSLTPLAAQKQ
* hit, by the source's call. Only a selection was taken, and hits are over-represented in it overall.

O=C(CC[C@@H]1CNC(=O)[C@@H]2C[C@H](NC(=S)NCCN3CCOCC3)CN12)NCc1ccccc1 was read as ST2 IL33 inh 31.0%*.
COc1ccc(-c2nc3n(n2)C(=O)CC(c2ccc(F)cc2)S3)cc1 (configuration not stated) was read as ST2 IL33 inh inactive.
For Cc1cccc2oc(-c3cccc(N=Cc4ccc(O)cc4O)c3)nc12 the results were ST2 IL33 inh inactive.
Cc1cc(C(=O)N2CCCC(C(=O)Nc3ccccc3Oc3cccnc3)C2)nn1C (configuration not stated) was read as ST2 IL33 inh inactive.
`CCOC(=O)C1=C(C)NC2=C(C(=O)c3ccccc32)C1c1ccc(C)cc1` (configuration not stated) gave ST2 IL33 inh inactive.
For COc1ccc(/C=C2\C(=O)N(c3ccc(Cl)c(C(=O)O)c3)N=C2C)cc1OC the results were ST2 IL33 inh inactive.
Screening CCOC(=O)c1c(NC(=O)c2cc(=O)c3ccccc3o2)sc2c1CCC(C)C2 (configuration not stated) returned ST2 IL33 inh inactive.
Screening O=c1c2cnn(-c3ccccc3)c2nc(-c2cccs2)n1-c1ccc(F)cc1 returned ST2 IL33 inh inactive.
C[C@H]1[C@@H]2[C@@H](O)C([C@H](C)C(=O)NCCN3CCOCC3)CC[C@@]2(C)CC[C@@H]1NC(=O)C1CCCCC1 (some centres not stated) was read as ST2 IL33 inh 32.0%*.
`Cc1ccc(F)cc1-n1c(Cc2ccncc2)n[nH]c1=O` gave ST2 IL33 inh inactive.
For COc1ccc(-c2noc([C@@H]3C[C@@H](O)CN3Cc3ccncc3)n2)cc1 the results were ST2 IL33 inh 36.0%*.
For CCOC(=O)CC1=C(C(=O)OCC)C(c2ccc(C)o2)C(C#N)=C(N)O1 (configuration not stated) the results were ST2 IL33 inh inactive.
CC(=O)Oc1ccc(-c2nc3ccc(Cl)cc3c(=O)o2)cc1 was read as ST2 IL33 inh inactive.
For CC(C)CCNC(=O)CSC1=Nc2ccccc2C2=NC(Cc3ccccc3)C(=O)N12 (configuration not stated) the results were ST2 IL33 inh inactive.
For CC(C)=CC(=O)OC(C)(C)C1Cc2cc3ccc(=O)oc3cc2O1 (configuration not stated) the results were ST2 IL33 inh inactive.
`COc1ccc(S(=O)(=O)Nc2cc(C)cc(C)c2)cc1` gave ST2 IL33 inh inactive.
CCCCNC(=O)c1cn(C2CCCCC2)cc(C(=O)NCCc2ccncc2)c1=O was read as ST2 IL33 inh inactive.
Screening N#Cc1ccccc1N=Cc1cc2c(cc1[N+](=O)[O-])OCO2 returned ST2 IL33 inh inactive.
COc1ccc(NC(=O)Cc2c(C(=O)O)[nH]c3ccc(Cl)cc23)cc1Cl was read as ST2 IL33 inh inactive.
Cc1cccc(NS(=O)(=O)c2ccc3[nH]c(=O)[nH]c3c2)c1 was read as ST2 IL33 inh inactive.
`Cc1noc(C)c1CCC(=O)N1CCCC(C(=O)c2ccc(C(F)(F)F)cc2)C1` (configuration not stated) gave ST2 IL33 inh inactive.
For Cc1cccc(Nc2nc(C)[nH]c2[N+](=O)[O-])c1 the results were ST2 IL33 inh inactive.
For Cc1ccc(NC(=O)N2CCC(n3c(C)nc4cccnc43)CC2)cc1C the results were ST2 IL33 inh inactive.
`Cc1c(C(=O)N2CCN(c3ncccn3)CC2)sc2nc3n(c(=O)c12)CCCCC3` gave ST2 IL33 inh inactive.
For O=C(NCc1cccs1)c1cc(=O)[nH]c2ccc(S(=O)(=O)N3CCCC3)cc12 the results were ST2 IL33 inh inactive.
CN(C)Cc1nc(C(=O)N2CCNCC2C(=O)N2CCOCC2)cs1 (configuration not stated) was read as ST2 IL33 inh inactive.
`Cc1ccc(N=Cc2nc(-c3ccccc3)oc2O)c(Br)c1` gave ST2 IL33 inh inactive.
O=C(CSc1nc2c(c(=O)n1-c1ccc(Cl)cc1)SCC2)N1CCCc2ccccc21 was read as ST2 IL33 inh inactive.
For O=C(O)c1cccc(NCc2cccc(OCc3ccccc3)c2)c1 the results were ST2 IL33 inh inactive.
For Cc1ccc(OCC(=O)Nc2ccc(N3CCCC3)cc2)cc1C the results were ST2 IL33 inh 59.0%*.
For CC(C)CN1CCNC(=O)C1CC(=O)N(C)Cc1cccc2cccnc12 (configuration not stated) the results were ST2 IL33 inh 79.0%*.
COc1ccc(Nc2cc(C)nc(Nc3ccc(NC(=O)c4ccccc4OC)cc3)n2)cc1 was read as ST2 IL33 inh 39.0%*.
`CC(C)CCn1c(CN2CCN(C(C)C)CC2)cnc1S(=O)(=O)C(C)C` gave ST2 IL33 inh inactive.
Screening CC(=O)n1cc(/C=C2\N=C(c3ccc(Cl)cc3)OC2=O)c2cc(Br)ccc21 returned ST2 IL33 inh inactive.
For COc1cc(NC(=O)/C=C/c2ccccc2)c2ncccc2c1 the results were ST2 IL33 inh 35.0%*.
CC(=O)Nc1cccc(C(=O)NC(C)c2cnn(-c3ccccn3)c2C)c1 (configuration not stated) was read as ST2 IL33 inh inactive.
`CC1=NN(C(=O)Cc2ccccc2)C(O)(c2ccc(Cl)cc2)C1` (configuration not stated) gave ST2 IL33 inh inactive.
`CCCSc1oc(-c2cccs2)nc1S(=O)(=O)c1ccc(F)cc1` gave ST2 IL33 inh inactive.
For Cc1ccc([C@]2(O)NC([S-])=C(C#N)[C@H](c3ccc(F)cc3)[C@H]2[n+]2ccccc2)cc1 the results were ST2 IL33 inh inactive.
Screening Cc1ccc(-n2c(SCC(=O)Nc3cc(C)ccc3C)nc3c(c2=O)SCC3)cc1 returned ST2 IL33 inh inactive.
For CCOc1ccc(CN2CCc3ccccc3C2)cc1 the results were ST2 IL33 inh inactive.
Screening CCN(CC)C(=O)c1sc2[nH]c(=O)n(-c3ccccc3)c(=O)c2c1C returned ST2 IL33 inh inactive.
`CCn1ccnc1-c1nccn1Cc1ccccc1Cl` gave ST2 IL33 inh inactive.
For O=C1c2ccccc2-c2ncnc3c(S(=O)(=O)O)cc(O)c1c23 the results were ST2 IL33 inh inactive.
COc1ccc(-c2nc3c4c5c(sc4ncn3n2)CCCCC5)cc1OC was read as ST2 IL33 inh inactive.
COc1ccc(NC(=O)c2cnn3c(C(F)(F)F)cc(-c4ccco4)nc23)cc1 was read as ST2 IL33 inh inactive.
For O=C(NC1CCN(Cc2cc(F)cc(F)c2)CC1)C1CC2(CCNCC2)CN1 (configuration not stated) the results were ST2 IL33 inh inactive.
For O=c1oc2ccc(Br)cc2cc1-c1nc(-c2cccs2)cs1 the results were ST2 IL33 inh 30.0%*.
`COc1ccc(-c2cn3ccccc3n2)cc1F` gave ST2 IL33 inh inactive.
Screening COc1ccc(CCNc2oc(COc3ccccc3C)nc2C#N)cc1OC returned ST2 IL33 inh 38.0%*.
For O=C(CN1C(=O)/C(=C\c2ccc(Cl)cc2)Sc2ccccc21)NC1CCCC1 the results were ST2 IL33 inh inactive.
Screening Cc1n[nH]c(C)c1S(=O)(=O)NCc1ccc(F)cc1 returned ST2 IL33 inh inactive.
Screening CCc1cnc(C)nc1NCC1CC(=O)N(C2CCCC2)C1 (configuration not stated) returned ST2 IL33 inh inactive.
Screening COc1ccc(N=Cc2cc(Br)cc(Br)c2O)c(OC)c1 returned ST2 IL33 inh inactive.
For COc1ccc2c(=O)c(-c3ccccc3Cl)c(C(F)(F)F)oc2c1 the results were ST2 IL33 inh inactive.
`O=C(CSc1nc2c(c(=O)n1-c1ccc(F)cc1)SCC2)Nc1ccc(Cl)cc1` gave ST2 IL33 inh inactive.
O=C(CSc1cn(Cc2ccc(Cl)cc2)c2ccccc12)Nc1nccs1 was read as ST2 IL33 inh inactive.
Screening O=C(Cc1ccccc1)N(c1ccccc1)c1ccccc1 returned ST2 IL33 inh inactive.
Screening c1ccc(N=c2scc(-c3ccccc3)n2CCN2CCOCC2)cc1 returned ST2 IL33 inh inactive.
